From PubChem BioAssay (Tox21)
Where “and” joins values, the source holds several entries; their conditions need not be identical. Identical values can stand only once. Records with an inconclusive call do not appear. A call without a number means that no potency is given here. A structure can be active in one record and inactive in another. Calls of active or inactive are those of the source. Unless noted, calls come from the whole dose curve; as a rule, active = well fitted curve in the direction sought with a large enough effect in the repeat runs; inconclusive = weak or mixed curves; inactive = no such curve, though single readings can be large; an effect the other way counts as inactive or inconclusive.

Key:
[1] = qHTS assay to identify small molecule agonists of the peroxisome proliferator-activated receptor delta (PPARd) signaling pathway - cell viability counter screen (AID 743211); note: nearly all actives have a fitted effect of over 55% in size; note: potency is the fitted concentration of half-maximal effect
Summary of the method: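 Luminescent ATP viability assay (CellTiter-Glo, 30 min RT) in UAS-bla HEK293H cells carrying the PPAR delta reporter construct, 3000 cells/well, after a 17 h compound treatment at 37 C.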

[2] = biological target: Peroxisome proliferator-activated receptor delta (Homo sapiens) (UniProt Q03181); assay: qHTS assay to identify small molecule antagonists of the peroxisome proliferator-activated receptor delta (PPARd) signaling pathway (AID 743215; active = well fitted inhibition curve with a large enough effect in the signal ratio in the repeat runs, not every such curve was filed as active; the % refers to the signal ratio;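 note: cells stimulated with agonist L165041 at 300 nM final during compound exposure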; note: potency is the fitted concentration of half-maximal effect)
Summary of the method: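 Antagonist-mode beta-lactamase reporter screen: HEK293H cells with UAS-bla under PPARd control, stimulated by 300 nM L165041 (final) alongside test compound for 17 h at 37 C, then FRET fluorescence after 2 h substrate incubation.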

[3] = biological target: Bile acid receptor (Homo sapiens) (UniProt Q96RI1); assay: qHTS assay to identify small molecule antagonists of the farnesoid-X-receptor (FXR) signaling pathway (AID 743217; active = well fitted inhibition curve with a large enough effect in the signal ratio in the repeat runs, not every such curve was filed as active; the % refers to the signal ratio)
Summary of the method: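 Beta-lactamase reporter under UAS control in HEK 293T cells; compound exposure 16 h at 37 °C in the presence of chenodeoxycholic acid (50 uM final); signal from B/G FRET substrate after 2 h at room temperature.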

[4] = qHTS assay to identify small molecule agonists of the farnesoid-X-receptor (FXR) signaling pathway - cell viability counter screen (AID 743218); note: nearly all actives have a fitted effect of over 45% in size; note: potency is the fitted concentration of half-maximal effect
Summary of the method: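 In GeneBLAzer FXR-UAS-bla HEK 293T cells, compounds act for 16 h at 37 C. Cell viability is then scored in the reporter wells by CellTiter-Glo, 30 min at RT, luminescence.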

[5] = biological target: Bile acid receptor (Homo sapiens) (UniProt Q96RI1); assay: qHTS assay to identify small molecule agonists of the farnesoid-X-receptor (FXR) signaling pathway (AID 743220; active = well fitted activation curve with a large enough effect in the signal ratio in the repeat runs, not every such curve was filed as active; the % refers to the signal ratio)
Summary of the method: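 Beta-lactamase reporter under UAS control in GeneBLAzer FXR HEK 293T cells (5000/well) measured with LiveBLAzer FRET substrate after 2 h at room temperature. Compound exposure lasted 16 h at 37C.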

[6] = qHTS assay to identify small molecule antagonists of the farnesoid-X-receptor (FXR) signaling pathway - cell viability counter screen (AID 743221; active = well fitted cell-killing curve with a large enough effect in the repeat runs, not every such curve was filed as active; note: nearly all actives have a fitted effect of over 50% in size; note: potency is the fitted concentration of half-maximal effect)
Summary of the method: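 In GeneBLAzer FXR-UAS-bla HEK 293T cells stimulated with 50 uM chenodeoxycholic acid (final), compounds acted for 16 h at 37 C. Viability was assessed afterwards by CellTiter-Glo luminescence.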

[7] = qHTS assay to identify small molecule agonists of the vitamin D receptor (VDR) signaling pathway - cell viability counter screen (AID 743224); note: nearly all actives have a fitted effect of over 50% in size; note: potency is the fitted concentration of half-maximal effect
Summary of the method: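 VDR-bla cell line, quantitative HTS format; 16 h compound incubation (37C, 5% CO2); ATP-based CellTiter-Glo luminescence measured in the reporter assay wells.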

[8] = qHTS assay to identify small molecule antagonists of the vitamin D receptor (VDR) signaling pathway - cell viability counter screen (AID 743225); note: nearly all actives have a fitted effect of over 50% in size; note: potency is the fitted concentration of half-maximal effect
Summary of the method: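 Luminescent cell viability (CellTiter-Glo) in VDR-bla HEK 293T cells after 16 h compound exposure at 37C in the presence of 3 nM final 1-alpha,25-dihydroxy vitamin D3.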

[9] = qHTS assay to identify small molecule agonists of the NFkB signaling pathway (AID 1159509; active = well fitted curve in the direction sought with a large enough effect in the signal ratio in the repeat runs, not every such curve was filed as active; the % refers to the signal ratio; note: series mostly up to about 61 µM)
Summary of the method: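 NFkB-bla ME-180 cells carry a beta-lactamase reporter under an NF-kB response element. They were plated overnight, then exposed to compounds for 5 h at 37 C. Read-out is LiveBLAzer FRET after 1.5 hr at room temperature (405 nm excitation; 460/530 nm emission).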

[10] = qHTS assay to identify small molecule agonists of the endoplasmic reticulum stress response signaling pathway (AID 1159516; active = well fitted activation curve with a large enough effect in the signal ratio in the repeat runs, not every such curve was filed as active; the % refers to the signal ratio)
Summary of the method: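 ER stress element reporter (bla) in HeLa. 1,500 cells/well, overnight attachment; 5 hr compound; 2 hr RT substrate; dual-emission fluorescence.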

[11] = qHTS assay to identify small molecule agonists of the endoplasmic reticulum stress response signaling pathway - cell viability counter screen (AID 1159517; calls by dose curve; note: nearly all actives have a fitted effect of over 50% in size; note: potency is the fitted concentration of half-maximal effect)
Summary of the method: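 CellTiter-Glo was added to wells already read for beta-lactamase FRET, and luminescence was recorded 30 min later. Cells: ESRE-bla HeLa, 1,500 per well, compound exposure 5 hr at 37 C.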

[12] = qHTS assay to identify small molecule antagonists of the retinoid-related orphan receptor gamma (ROR-gamma) signaling pathway - cell viability counter screen (AID 1159520); note: nearly all actives have a fitted effect of over 50% in size; note: potency is the fitted concentration of half-maximal effect
Summary of the method: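 Tet-on ROR gamma CHO cells (1,000/well) were plated 4 hr, given compounds in DMSO for 2 hr at 37 C, then induced with 1 uM final doxycycline for 16 hr. Viability was read as ATP by CellTiter-Glo luminescence after 30 min.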

[13] = biological target: Nuclear receptor ROR-gamma (Homo sapiens) (UniProt P51449); assay: qHTS assay to identify small molecule antagonists of the retinoid-related orphan receptor gamma (ROR-gamma) signaling pathway (AID 1159521; note: nearly all actives have a fitted effect of over 50% in size; note: potency is the fitted concentration of half-maximal effect)
Summary of the method: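 CHO cells expressing RORγ under a TET-on promoter, luciferase under RORE control. Dox 1 uM final, 16 h; compounds added 2 h prior. Luminescence decrease measured.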

[14] = qHTS assay to identify small molecule agonists of the AP-1 signaling pathway - cell viability counter screen (AID 1159525; calls by dose curve; note: nearly all actives have a fitted effect of over 55% in size; note: potency is the fitted concentration of half-maximal effect)
Summary of the method: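 ME-180 AP-1-bla, 2500 cells/well, Opti-MEM + 0.5% dialyzed FBS; overnight 37 °C; cpd 15-pt titration, 5 h 37 °C; CellTiter-Glo 30 min RT; luminescence read; normalised to TOAB and DMSO controls.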

[15] = qHTS assay to identify small molecule agonists of the AP-1 signaling pathway (AID 1159526; calls by dose curve)
[16] = biological target: Peroxisome proliferator-activated receptor delta (Homo sapiens) (UniProt Q03181); assay: qHTS assay to identify small molecule agonists of the peroxisome proliferator-activated receptor delta (PPARd) signaling pathway (AID 743212; calls by dose curve)
Summary of the method: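 A PPARd-bla HEK293H line with beta-lactamase under an Upstream Activator Sequence is treated with compounds at 37 C. Substrate loading for 2 h at room temperature precedes the fluorescence measurement.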

[17] = qHTS assay to identify small molecule antagonists of the peroxisome proliferator-activated receptor delta (PPARd) signaling pathway - cell viability counter screen (AID 743213); note: nearly all actives have a fitted effect of over 50% in size; note: potency is the fitted concentration of half-maximal effect
Summary of the method: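 HEK293H cells with the PPARd UAS-bla reporter, co-treated 17 h at 37 C with compounds and L165041 (300 nM final), were lysed with CellTiter-Glo. Luminescence indicated viable cell content.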

[18] = biological target: Vitamin D3 receptor (Homo sapiens) (UniProt P11473); assay: qHTS assay to identify small molecule antagonists of the vitamin D receptor (VDR) signaling pathway (AID 743223; active = well fitted inhibition curve with a large enough effect in the signal ratio in the repeat runs, not every such curve was filed as active; the % refers to the signal ratio)
Summary of the method: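 Agonist 1alpha,25-dihydroxyvitamin D3 (3 nM in well) was added with each compound to VDR-bla cells preincubated 4 h. Cells stood 16 h at 37C, then FRET substrate 2 h at room temperature; fluorescence intensity recorded.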

[19] = biological target: Vitamin D3 receptor (Homo sapiens) (UniProt P11473); assay: qHTS assay to identify small molecule agonists of the vitamin D receptor (VDR) signaling pathway (AID 743222; calls by dose curve)
Summary of the method: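 Agonist activity measured in VDR-bla reporter cells. Exposure 16 h, 37C, 5% CO2; detection by B/G FRET substrate, 2 h RT.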

[20] = qHTS assay to identify small molecule agonists of the NFkB signaling pathway - cell viability counter screen (AID 1159515; calls by dose curve; note: nearly all actives have a fitted effect of over 55% in size; note: potency is the fitted concentration of half-maximal effect)
Summary of the method: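 Viability in NFkB-bla ME-180 cells was measured by CellTiter-Glo luminescence, 30 min room temperature, in wells already treated 5 hr with compounds and read for reporter FRET.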

Chain of Peroxisome proliferator-activated receptor delta (Homo sapiens) (Q03181 whole entry, looked up): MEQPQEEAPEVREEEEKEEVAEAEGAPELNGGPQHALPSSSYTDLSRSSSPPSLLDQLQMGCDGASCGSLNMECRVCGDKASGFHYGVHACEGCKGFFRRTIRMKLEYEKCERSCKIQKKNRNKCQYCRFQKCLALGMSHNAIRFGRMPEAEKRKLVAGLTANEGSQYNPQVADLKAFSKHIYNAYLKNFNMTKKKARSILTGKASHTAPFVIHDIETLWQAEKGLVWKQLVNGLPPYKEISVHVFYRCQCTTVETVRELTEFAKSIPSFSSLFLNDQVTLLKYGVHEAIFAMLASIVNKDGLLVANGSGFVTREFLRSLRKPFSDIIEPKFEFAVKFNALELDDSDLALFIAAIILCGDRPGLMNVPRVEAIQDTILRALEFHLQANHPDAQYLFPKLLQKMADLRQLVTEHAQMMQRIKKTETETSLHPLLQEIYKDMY
Chain of Bile acid receptor (Homo sapiens) (Q96RI1 whole entry, looked up): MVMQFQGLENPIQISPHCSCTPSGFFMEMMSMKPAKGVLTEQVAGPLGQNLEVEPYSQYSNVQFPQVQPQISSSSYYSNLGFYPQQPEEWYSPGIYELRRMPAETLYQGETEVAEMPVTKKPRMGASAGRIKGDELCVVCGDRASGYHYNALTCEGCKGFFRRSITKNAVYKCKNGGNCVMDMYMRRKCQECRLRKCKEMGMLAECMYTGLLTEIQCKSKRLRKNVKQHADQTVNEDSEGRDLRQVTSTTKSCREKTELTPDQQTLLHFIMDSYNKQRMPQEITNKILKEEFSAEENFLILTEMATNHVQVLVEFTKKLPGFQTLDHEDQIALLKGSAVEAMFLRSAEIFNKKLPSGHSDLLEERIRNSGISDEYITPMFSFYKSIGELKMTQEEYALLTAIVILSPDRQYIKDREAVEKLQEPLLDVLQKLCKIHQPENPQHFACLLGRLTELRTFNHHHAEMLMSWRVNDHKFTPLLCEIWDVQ
Chain of Vitamin D3 receptor (Homo sapiens) (P11473 whole entry, looked up): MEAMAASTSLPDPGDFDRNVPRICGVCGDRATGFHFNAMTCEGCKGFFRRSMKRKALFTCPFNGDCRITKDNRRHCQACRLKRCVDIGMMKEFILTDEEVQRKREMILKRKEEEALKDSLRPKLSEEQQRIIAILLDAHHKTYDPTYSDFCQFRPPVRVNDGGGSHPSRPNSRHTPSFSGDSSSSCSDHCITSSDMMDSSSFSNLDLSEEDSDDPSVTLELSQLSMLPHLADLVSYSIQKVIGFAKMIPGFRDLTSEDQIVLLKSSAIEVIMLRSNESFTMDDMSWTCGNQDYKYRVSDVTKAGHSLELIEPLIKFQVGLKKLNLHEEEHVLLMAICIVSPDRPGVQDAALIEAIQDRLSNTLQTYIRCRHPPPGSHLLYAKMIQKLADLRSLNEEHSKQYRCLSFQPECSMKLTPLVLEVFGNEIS

Structure (SMILES)	Potency [1]	Potency [2]	Potency [3]	Potency [4]	outcome [5]	Potency [6]	Potency [7]	Potency [8]	outcome [9]	outcome [10]	Potency [11]	Potency [12]	Potency [13]	Potency [14]	outcome [15]	outcome [16]	Potency [17]	outcome [18]	outcome [19]	Potency [20]
Cn1cc[n+](C)c1 (tested in a mixture with another compound)	inactive	inactive	inactive	inactive	inactive	inactive	inactive	inactive	inactive	inactive	inactive	inactive	inactive	inactive	inactive	–	–	–	–	–
Clc1cccc(SC2CCNCC2)n1	inactive	inactive	inactive	inactive	inactive	inactive	inactive	inactive	inactive	inactive	inactive	inactive	inactive	inactive	inactive	inactive	inactive	inactive	–	–
CCCCOC(=O)c1ccccc1C(=O)OCc1ccccc1	inactive	–	–	–	–	–	inactive	inactive	inactive	inactive	inactive	inactive	inactive	inactive	inactive	inactive	–	–	–	–
Clc1cccc2ccccc12	inactive	inactive	–	inactive	–	inactive	inactive	inactive	inactive	inactive	inactive	inactive	inactive	inactive	inactive	–	inactive	–	inactive	–
COc1c(C(C)(C)C)cc([N+](=O)[O-])c(C)c1[N+](=O)[O-]	inactive	inactive	–	inactive	–	–	inactive	inactive	inactive	inactive	inactive	inactive	inactive	inactive	–	inactive	inactive	inactive	inactive	–
c1ccoc1	–	inactive	inactive	inactive	inactive	–	inactive	inactive	inactive	inactive	inactive	inactive	inactive	inactive	inactive	inactive	inactive	inactive	–	–
O=Cc1ccc(Cl)cc1Cl	inactive	inactive	–	inactive	–	–	inactive	inactive	inactive	inactive	inactive	inactive	inactive	inactive	inactive	inactive	inactive	–	inactive	–
C=CC(=O)OCC(C)C	inactive	inactive	–	inactive	–	inactive	inactive	inactive	inactive	inactive	inactive	inactive	inactive	inactive	inactive	–	inactive	–	inactive	–
CC(=O)NC1CCSC1=O (centres undefined)	inactive	inactive	–	inactive	–	inactive	inactive	inactive	inactive	inactive	inactive	inactive	inactive	inactive	inactive	–	inactive	–	–	–
C=CCCl	–	inactive	–	inactive	–	inactive	inactive	inactive	inactive	–	–	inactive	–	inactive	inactive	–	inactive	–	inactive	inactive
N#Cc1cc(I)c(O)c(I)c1	–	inactive	–	–	–	inactive	–	–	inactive	inactive	inactive	inactive	24.3 µM (active)	inactive	inactive	–	–	–	inactive	–
IC(I)=C(I)I	9.77 µM (active)	15.5 µM (active)	–	12.3 µM (active)	–	–	11 µM (active)	17.4 µM (active)	inactive	–	–	3.86 µM (active)	2.73 µM (active)	24.5 µM (active)	–	–	12.3 µM (active)	–	–	54.9 µM (active)
CC(C)(CCl)C(=O)Cl	inactive	inactive	–	inactive	–	inactive	inactive	–	inactive	inactive	inactive	inactive	inactive	inactive	–	–	–	inactive	–	–
CCC(C)(NC(=O)c1cc(Cl)c(C)c(Cl)c1)C(=O)CCl (centres undefined)	49.3 µM (active)	–	–	–	–	55.3 µM (active)	55.3 µM (active)	–	inactive	–	–	21.8 µM (active)	6.15 µM (active)	–	–	–	–	–	–	inactive
O=C(O)C1(c2ccc3c(c2)OC[C@H](Cc2ccc(-c4ccccc4)cc2)[C@H]3O)CCCC1	49 µM (active)	–	inactive	–	–	–	49 µM (active)	49 µM (active)	inactive	–	–	–	54.5 µM (active)	inactive	inactive	–	43.6 µM (active)	–	–	inactive
CCCCC(CC)COP(=O)(Oc1ccccc1)Oc1ccccc1 (centres undefined)	–	–	–	inactive	inactive	inactive	–	inactive	inactive	–	inactive	inactive	inactive	inactive	–	inactive	inactive	inactive	inactive	–
OCCCBr	inactive	–	–	inactive	–	–	inactive	–	inactive	–	–	inactive	inactive	inactive	–	–	–	–	–	–
COc1nn(CSP(=S)(OC)OC)c(=O)s1	–	–	–	–	inactive	inactive	–	–	inactive	–	–	–	–	–	–	–	–	–	–	–
O=C(CCl)c1ccc(Cl)cc1Cl	18.8 µM (active)	–	inactive	–	–	–	inactive and 18.8 µM (active)	inactive	inactive	–	10.7 µM (active)	11.9 µM (active)	10.6 µM (active)	inactive	–	–	inactive and 29.8 µM (active)	–	–	–
O=[N+]([O-])c1cc(C(F)(F)F)cc([N+](=O)[O-])c1Cl	–	inactive	inactive	–	inactive	inactive	inactive	inactive	inactive	–	inactive	inactive	inactive	inactive	inactive	–	inactive	–	–	–
CO[C@@H]1[C@H](OC(=O)NC(=O)CCl)CC[C@]2(CO2)[C@H]1[C@@]1(C)O[C@@H]1CC=C(C)C	inactive	inactive	–	0.0021 µM (active)	–	inactive	inactive	inactive	inactive	–	–	–	–	–	–	–	–	–	–	–
